Screening results: PubChem, The Scripps Research Institute Molecular Screening Center
Hits are enriched below; roughly 5.7% of the tested compounds scored in any of these assays.
DAX1 inh-1 – DAX1 (NR0B1) inhibition, primary screen | HEK293T StAR-luciferase reporter, SF-1/DAX-1 repression relief | inhibition, % at 6.8 µM | 1.1% of 370,000 active;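 active = inhibition above the mean over all tested compounds plus 3 SD, cut at about 3.6% in these data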;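 also: 0% = DAX-1 cells with DMSO and 100% = cells lacking DAX-1 with DMSO; higher inhibition means more luminescence from relief of DAX-1 repression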
ssDAF-12 act – S. stercoralis DAF-12 activation, primary screen; HEK293 ssDAF-12/GRIP1 lit1-tk-luc reporter, luminescence; % of 3 µM dafachronic acid response; activation, % at 6.8 µM; 1% of 370,000 active;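 active = activation above the mean over all tested compounds plus 3 SD, cut at about 0.9% in these data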;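 also: 0% = DMSO-only wells and 100% = 3 µM delta7-dafachronic acid wells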
AHR act – activates the human aryl hydrocarbon receptor | P35869 | AHR-responsive luciferase reporter cells, luminescence | activation, % at 5 µM | 2.5% of 320,000 active | AID 2796; in the data active = activation above about 47%;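 also: 0% = vehicle wells and 100% = reference agonist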
hcDAF12 agonist – H. contortus DAF-12 activation, primary screen | HEK293 hcDAF-12 lit1-tk-luc reporter, luminescence; 0% DMSO, 100% Δ7-dafachronic acid | activation, % at 6.8 µM | 1.4% of 370,000 active | AID 652067;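 active = activation above the mean of all tested compounds plus 3 SD, cut at about 5.5% in these data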;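 also: 100% = response to 3 µM Δ7-dafachronic acid high control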
hgDAF12 agonist – agonists of H. glycines DAF-12 nuclear receptor; HEK293 GAL4-hgDAF12 UAS-luciferase reporter, agonist luminescence; normalized to butyrate control; activation, % at 6.8 µM; 1.8% of 370,000 active; AID 687014;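 active = activation above a cutoff set at the mean of all screened compounds plus 3 SD, cut at about 10% in these data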;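 also: 0% = DMSO wells and 100% = sodium butyrate wells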
DAX1 inh-2 – NR0B1 (DAX1) inhibition; inhibition, % at 6.75 µM; 0.99% of 340,000 active; P51843; HEK293 Gal4-DAX1 luciferase reporter, luminescence;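 active = inhibition above the mean over all tested compounds plus 3 SD, cut at about 4.2% in these data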;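 also: 0% = DAX1-transfected cells with DMSO and 100% = empty-vector control cells with DMSO; inhibition shows as a rise in luminescence from relieved DAX1 repression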
AHR act confirm – confirmation of human aryl hydrocarbon receptor activators. human cells, AHR-responsive luciferase reporter, luminescence. shares compounds with AHR act. activation, % at 9 µM. AID 2845. 87% of 2,300 active; in the data active = activation above about 49%;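 also: HepG2 hepatoma cells carrying a DRE-driven firefly luciferase reporter; 0% = vehicle wells and 100% = reference agonist wells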
PXR counter – counter-screen for AHR activators: human PXR activators. cell-based PXR reporter, luciferase luminescence. activation, % at 11.6 µM. AID 434939. 88% of 2,300 active. shares compounds with AHR act; in the data active = activation above about 11%;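 also: human hepatoma DPX-2 cells expressing full-length human PXR; 0% = DMSO and 100% = reference agonist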
Target sequence (O75469 whole entry, looked up): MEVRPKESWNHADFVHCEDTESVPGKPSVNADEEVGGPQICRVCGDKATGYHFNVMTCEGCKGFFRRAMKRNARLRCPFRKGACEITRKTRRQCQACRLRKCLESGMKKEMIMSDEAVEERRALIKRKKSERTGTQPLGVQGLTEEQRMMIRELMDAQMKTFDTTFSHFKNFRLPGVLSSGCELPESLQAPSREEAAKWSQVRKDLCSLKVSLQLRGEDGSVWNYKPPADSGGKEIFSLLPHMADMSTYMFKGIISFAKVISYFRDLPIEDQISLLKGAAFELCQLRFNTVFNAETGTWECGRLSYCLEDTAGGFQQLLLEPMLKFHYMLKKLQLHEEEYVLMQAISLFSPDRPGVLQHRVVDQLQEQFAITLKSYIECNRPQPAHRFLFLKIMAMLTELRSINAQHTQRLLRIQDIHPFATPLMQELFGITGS
An asterisk follows results filed as active; / = no result shown.

SMILES	DAX1 inh-1	ssDAF-12 act	AHR act	hcDAF12 agonist	hgDAF12 agonist	DAX1 inh-2	AHR act confirm	PXR counter
Cc1ccc(-n2nnc(-c3cccnc3)n2)cc1	2	0	-4	2	9	1	/	/
O=C(Nc1nc(-c2ccc(F)cc2)cs1)C1CCN(C(=O)c2ccc(F)cc2)CC1	-8	-2	8	-4	-8	-4	/	/
Cc1cc(-c2ccc(C(C)C)c(S(=O)(=O)NCCN3CCC(C)CC3)c2)on1	0	-2	6	-2	3	1	/	/
CCOc1ccc(NC(=O)c2cnc3scc(C)n3c2=O)cc1	2	-1	90*	-1	2	-1	129*	22*
Cc1ccc(Nc2nc(N)nc(CSc3nncn3C)n2)cc1	1	0	21	3	7	3	/	/
COc1ccccc1NC(=O)N1CCC(c2nc3cc(C)c(C)cc3[nH]2)CC1	1	0	133*	-1	-4	-2	34	56*
Cc1ccc(C2NC(=O)c3ccccc3N2)s1 (centres undefined)	1	0	100*	3	10	2	91*	19*
Cc1onc(-c2c(Cl)cccc2Cl)c1C(=O)Nc1nccs1	-1	-1	5	-1	0	0	/	/
Cc1c(C2(O)CCCCC2)[nH]c2ccc(C(F)(F)F)cc12	-1	-1	80*	2	-6	-1	81*	44*
Cc1[nH]c2ccccc2c1C(=O)COc1ccccc1	0	-1	135*	1	1	-1	128*	30*
O=Nc1onc(-c2ccc([N+](=O)[O-])cc2)c1NO	0	-1	5	0	1	3	/	/
COc1ccc(C(=O)Nc2cccc(/C(C)=N/NC(=O)c3ccc([N+](=O)[O-])c(C)c3)c2)cc1OC	-1	-1	46	0	1	0	/	/
O=C(CSc1ncn(-c2ccccc2)n1)NCc1ccccc1	0	-1	1	0	7	1	/	/
COc1ccc(-c2nc3cnccn3c2Nc2ccc3c(c2)OCO3)cc1	-2	-1	105*	0	2	-1	85*	144*
O=c1cc(-c2ccccc2)c2cc(Cl)ccc2[nH]1	0	-2	2	-1	-1	-1	/	/
CC(=O)Nc1ccc(Br)c(Cl)c1	0	-1	-1	-1	0	1	/	/
N#CC1=C(N)Nc2nc3ccccc3n2C1c1ccc(F)cc1 (centres undefined)	-1	1.3*	94*	-2	-2	-1	80*	62*
CC(=O)Nc1ccc(OCCC[n+]2ccccc2)cc1	-1	-1	-1	1	2	2	/	/
CCC(C)(C)NC(=O)C1CCCN1C(=O)NC1CCCCC1 (centres undefined)	-1	-2	-2	0	-1	0	/	/
C=CCCC(=O)Nc1nc(C)c(-c2csc(Nc3ccc(Cl)cc3Cl)n2)s1	0	-2	102*	-1	-1	1	73*	25*
Cc1cc(C(=O)COC(=O)C23CC4CC(CC(O)(C4)C2)C3)c(C)n1-c1c(C)n(C)n(-c2ccccc2)c1=O	0	-1	-1	0	0	0	/	/
CS(=O)(=O)NN1C(=O)c2ccccc2NC1c1ccccc1O (centres undefined)	0	-1	1	-1	2	0	/	/
COC(=O)c1cc2c(c3c4cc(C)ccc4n(S(=O)(=O)c4ccc(C)cc4)c13)C(=O)N(Cc1ccccc1)C2	0	-1	/	0	-2	/	/	/
Brc1ccc2ncnc(Nc3ccc(N4CCOCC4)cc3)c2c1	0	-1	92*	-1	5	-2	63*	/
FC(F)(F)c1cnc(N/N=C/c2ccncc2)c(Cl)c1	0	-1	93*	1	-3	-1	75*	18*
SMILES	DAX1 inh-1	ssDAF-12 act	AHR act	hcDAF12 agonist	hgDAF12 agonist	DAX1 inh-2	AHR act confirm	PXR counter
Cc1ccc(NC(=S)N2CCN(CCN3C(=O)c4cccc5cccc(c45)C3=O)CC2)cc1	0	-2	107*	1	1	0	110*	57*
S=c1nc2ccccc2c2nc(-c3ccccc3)[nH]n12	1	0	106*	4	1	0	129*	23*
COc1ccccc1C(=O)Nc1ccc(-c2nnn(CC(=O)NCc3ccco3)n2)cc1	0	-1	130*	-1	2	1	135*	29*
CCCCCNC(=O)c1ccc2c(c1)ncn2-c1ccc(OC)cc1	0	-2	2	-4	-1	-2	/	/
[O-][n+]1c2ccccc2c2n1CCN=C2c1ccc(Cl)cc1	0	0	102*	5	4	2	115*	12*
O=C(O)c1ccc(S(=O)(=O)NN=Cc2c[nH]c3ccccc23)cc1	-1	0	/	3	1	1	/	/
COc1ccc(NC(=O)c2cccc(S(=O)(=O)N3CCCCC3)c2)c(OC)c1	0	-1	5	-4	-2	-1	/	/
COc1ccc(OC)c(NS(=O)(=O)c2cc(OC)ccc2OC)c1	0	-2	2	-1	3	1	/	/
O=S(=O)(c1ccccc1)N1CCN(CC2CC3C=CC2C3)CC1 (centres undefined)	0	-2	1	-1	-1	-1	/	/
Cc1c(/C(Cc2ccccc2)=N/O)c2ccccc2n1C	0	-1	88*	-1	-1	1	111*	178*
COc1cc(-c2ccc3sc(-c4ccsc4)c(C#CCO)c3c2)cc(OC)c1OC	-2	-2	80*	-3	-4	-4	61*	13*
O=C(C[n+]1cccc(CNC(=O)c2ccc(OC(F)F)cc2)c1)Nc1ccc(SC(F)F)cc1	0	-2	11	0	-2	0	/	/
Cc1nc(N2N=C3/C(=C/c4ccc(F)cc4)CCCC3C2c2ccc(F)cc2)sc1C(=O)N(C)C (centres undefined)	0	-1	92*	0	-2	0	93*	115*
O=C(O)c1cccnc1Nc1ccc(Cl)cc1	0	-1	3	-1	-5	0	/	/
CCn1c(SCC(=O)N2CCCCCC2)nc2c([nH]c3ccccc32)c1=O	1	0	128*	5	1	0	102*	182*
Cc1cc(C)c(C#N)c(SCC(=O)c2cccs2)n1	-1	0	165*	4	6	1	112*	28*
Cc1c(C(=O)NCCCN2CCOCC2)oc2c1C1(CCC2)SCCS1	0	0	109*	-1	2	0	95*	181*
NCCCn1c(C(=O)c2ccc(Cl)cc2)c2ccc(C(F)(F)F)cc2[n+]1[O-]	0	0	100*	5	0	1	104*	29*
Cc1cc(=O)oc2cc3c(cc12)OCCN3	0	-1	-1	-1	3	1	/	/
Cc1cccc2c1NC(=O)/C2=C\C(=O)c1cccs1	-1	-1	84*	3	-2	-1	113*	116*
